For 25 compounds, outcome and AC50 results are on record in PubChem BioAssay (EPA / NIEHS).

A short description of test [1]: ATG_CRE_CIS: Attagene CIS-FACTORIAL HepG2 Assay for human cAMP Responsive Element (CRE) binding protein 3 (AID 2282926). Particulars: HepG2 CRE cis-reporter, Attagene multiplexed mRNA; actives raise or lower the signal. The method in brief: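 Assay format: transient reporter transfection of HepG2, 24 h treatment, total RNA isolation with DNase I step. Reporter abundance read by fluorescence after PCR and capillary separation; DMSO-normalised gain or loss fitting.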

Test [2] has as its target CCAAT/enhancer-binding protein beta (Homo sapiens) (UniProt P17676). Kind of test: ATG_C_EBP_CIS: Attagene CIS-FACTORIAL HepG2 Assay for human CCAAT/Enhancer Binding Protein (C/EBP) beta (AID 2282927). The note with it: HepG2 Attagene cis-factorial transcription factor reporter; actives raise or lower the signal. The method in brief: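 HepG2, transient MRTU transfection, 24 h treatment. RT-PCR plus CE fluorescence; DMSO negative control, bidirectional fit.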

Test [3] is described as follows: ATG_CMV_CIS: Attagene CIS-FACTORIAL HepG2 Assay for human CMV (Internal Marker) (AID 2282928).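 Note: endpoint acts as a background internal control marker rather than a target.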 Particulars: HepG2 CMV promoter reporter, transcription factor profiling; actives raise or lower the signal. Summed up: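 24 h chemical treatment, HepG2 with transient multi-reporter transfection; RNA → oligo(dT) RT → PCR → 6-FAM extension → HpaI digest → CE fluorescence. Bidirectional fit, DMSO negative control.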

A short description of test [4]: ATG_DR4_LXR_CIS: Attagene CIS-FACTORIAL HepG2 Assay for human Liver X Receptor (LXR), DR4 submotif (AID 2282929). The note with it: HepG2 Attagene DR4 cis-reporter, mRNA transcription; actives raise or lower the signal. Summed up:
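HepG2 cells transiently transfected with cis-promoter-driven multiplexed reporter units (DR4 element) were dosed for 24 h. Reporter mRNA was quantified by RT-PCR, fluorescent primer extension, HpaI digestion and capillary electrophoresis; bidirectional fitting versus DMSO baseline.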

For test [5], the target named is Aryl hydrocarbon receptor (Homo sapiens) (UniProt P35869). In words: ATG_Ahr_CIS: Attagene CIS-FACTORIAL HepG2 Assay for human Aryl Hydrocarbon Receptor (Ahr) (AID 2282930). The note with it: HepG2 AhR cis-factorial reporter transcription; actives raise or lower the signal. Summed up: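 Endogenous factor activity is tracked through cis-promoter reporter units transfected into HepG2 cells. Transcript levels at 24 h are read by fluorescent RT-PCR and capillary electrophoresis, with activity in either direction scored relative to DMSO.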
Sequence of Aryl hydrocarbon receptor (Homo sapiens) (P35869 whole entry, looked up): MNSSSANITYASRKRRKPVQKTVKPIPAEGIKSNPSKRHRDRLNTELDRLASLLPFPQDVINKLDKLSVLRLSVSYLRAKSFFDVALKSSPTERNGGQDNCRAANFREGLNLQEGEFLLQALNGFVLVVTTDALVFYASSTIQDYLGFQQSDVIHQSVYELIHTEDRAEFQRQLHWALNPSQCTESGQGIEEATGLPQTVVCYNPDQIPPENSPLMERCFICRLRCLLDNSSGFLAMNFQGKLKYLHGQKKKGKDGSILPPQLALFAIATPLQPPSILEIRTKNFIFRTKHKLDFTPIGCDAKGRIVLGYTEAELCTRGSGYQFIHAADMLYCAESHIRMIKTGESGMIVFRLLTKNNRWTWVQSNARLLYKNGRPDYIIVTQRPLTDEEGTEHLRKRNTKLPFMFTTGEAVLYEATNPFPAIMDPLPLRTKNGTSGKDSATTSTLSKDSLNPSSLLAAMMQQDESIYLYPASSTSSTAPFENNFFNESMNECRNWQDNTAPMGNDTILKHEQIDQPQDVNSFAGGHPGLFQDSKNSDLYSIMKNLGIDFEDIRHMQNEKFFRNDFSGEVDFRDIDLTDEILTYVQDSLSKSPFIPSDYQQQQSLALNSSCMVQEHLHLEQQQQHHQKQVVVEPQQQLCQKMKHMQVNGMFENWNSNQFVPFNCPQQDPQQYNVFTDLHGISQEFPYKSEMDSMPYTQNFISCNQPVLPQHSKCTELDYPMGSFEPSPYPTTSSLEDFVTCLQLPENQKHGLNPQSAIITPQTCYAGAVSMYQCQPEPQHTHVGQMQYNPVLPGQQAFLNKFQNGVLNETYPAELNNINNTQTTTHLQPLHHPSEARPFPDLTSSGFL

Test [6] in a line: ATG_AP_1_CIS: Attagene CIS-FACTORIAL HepG2 Assay for human Activator Protein 1 (AP-1) (AID 2282931). The note with it: HepG2 Attagene cis-factorial AP-1 reporter mRNA; actives raise or lower the signal. The method in brief: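 HepG2 cells transiently transfected with cis-element-driven multiplex reporter units; 24 h compound exposure. Reporter mRNA quantified by RT-PCR, FAM-labelled fragments resolved by capillary electrophoresis; bidirectional fit versus DMSO baseline.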

Test [7] can be described thus: ATG_BRE_CIS: Attagene CIS-FACTORIAL HepG2 Assay for human Bone Morphogenetic Protein (BMP) Response Element (BRE) (AID 2282933). Particulars: HepG2 BMP response element reporter, Attagene transcription factor profiling; actives raise or lower the signal. The method in brief: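 Transient MRTU transfection of human HepG2 liver cells; 24 h compound treatment; total RNA isolated, reverse-transcribed, PCR-amplified, 6-FAM labelled, HpaI-cut, capillary electrophoresis. DMSO = negative control/baseline, bidirectional fit.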

The target in test [8] is Transcription factor E2F1 (Homo sapiens) (UniProt Q01094). Kind of test: ATG_E2F_CIS: Attagene CIS-FACTORIAL HepG2 Assay for human E2F Transcription Factor 1 (AID 2282935). The note with it: HepG2 Attagene cis-reporter, E2F reporter RNA transcripts; actives raise or lower the signal. The method in brief: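 Liver-derived HepG2 cells expressing transfected promoter-driven reporter units received test chemical for 24 hours. Signal gains or losses were fitted bidirectionally against DMSO.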
Sequence of Transcription factor E2F1 (Homo sapiens) (Q01094 whole entry, looked up): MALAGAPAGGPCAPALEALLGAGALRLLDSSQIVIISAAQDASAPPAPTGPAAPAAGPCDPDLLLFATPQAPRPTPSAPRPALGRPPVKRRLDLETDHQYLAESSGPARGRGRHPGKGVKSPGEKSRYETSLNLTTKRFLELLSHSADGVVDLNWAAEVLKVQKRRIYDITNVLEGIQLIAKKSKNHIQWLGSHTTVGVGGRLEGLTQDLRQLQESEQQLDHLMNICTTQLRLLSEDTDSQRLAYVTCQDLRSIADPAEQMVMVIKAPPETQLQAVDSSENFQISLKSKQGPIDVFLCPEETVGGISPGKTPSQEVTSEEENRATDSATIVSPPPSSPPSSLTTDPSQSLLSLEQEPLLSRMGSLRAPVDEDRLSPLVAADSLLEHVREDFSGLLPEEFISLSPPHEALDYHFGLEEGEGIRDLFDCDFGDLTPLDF

Test [9] deals with Retinoic acid receptor alpha (Homo sapiens) (UniProt P10276). Kind of test: ATG_DR5_RAR_CIS: Attagene CIS-FACTORIAL HepG2 Assay for human Retinoic Acid Receptor Alpha (RARE), DR5 submotif (AID 2282934). The note with it: HepG2 Attagene cis-factorial RARE DR5 reporter, mRNA; actives raise or lower the signal. The method in brief:
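After 24 h of chemical exposure, transiently transfected HepG2 cells were lysed for total RNA; the DR5-regulated reporter transcript was quantified via RT-PCR and capillary electrophoresis, with activity fitted bidirectionally against DMSO.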

Calls of active or inactive are those of the source. Rule for the calls: active = hit-call score of the fitted dose curve at least 0.9, where 1 is the maximum; inactive = score below 0.9.

Sequence of CCAAT/enhancer-binding protein beta (Homo sapiens) (P17676 whole entry, looked up): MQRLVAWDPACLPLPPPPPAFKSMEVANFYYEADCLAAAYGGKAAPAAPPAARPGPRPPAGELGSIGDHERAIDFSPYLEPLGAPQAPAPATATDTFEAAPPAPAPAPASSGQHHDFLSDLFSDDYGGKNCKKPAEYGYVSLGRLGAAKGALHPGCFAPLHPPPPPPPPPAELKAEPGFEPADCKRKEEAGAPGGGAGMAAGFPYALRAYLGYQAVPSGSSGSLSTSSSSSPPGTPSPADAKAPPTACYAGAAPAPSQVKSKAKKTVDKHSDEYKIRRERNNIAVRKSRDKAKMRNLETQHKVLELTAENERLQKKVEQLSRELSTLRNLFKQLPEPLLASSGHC
Sequence of Retinoic acid receptor alpha (Homo sapiens) (P10276 whole entry, looked up): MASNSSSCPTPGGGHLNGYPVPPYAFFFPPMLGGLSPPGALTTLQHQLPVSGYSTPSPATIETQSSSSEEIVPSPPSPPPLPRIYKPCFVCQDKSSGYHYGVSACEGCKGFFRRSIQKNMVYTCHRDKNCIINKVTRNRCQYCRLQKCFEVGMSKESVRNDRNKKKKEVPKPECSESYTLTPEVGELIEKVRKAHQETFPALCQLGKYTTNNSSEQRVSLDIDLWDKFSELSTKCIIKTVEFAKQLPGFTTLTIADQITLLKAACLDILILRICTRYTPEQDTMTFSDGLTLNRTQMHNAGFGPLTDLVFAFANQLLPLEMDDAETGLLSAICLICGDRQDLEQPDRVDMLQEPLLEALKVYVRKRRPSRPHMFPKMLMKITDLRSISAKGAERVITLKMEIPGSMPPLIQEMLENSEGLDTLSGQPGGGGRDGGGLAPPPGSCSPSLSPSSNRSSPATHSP

Turning to `CC(=O)c1ccc2c(c1)[C@H](NC(=O)c1ccc(F)cc1)[C@@H](O)C(C)(C)O2`, the outcome in [1], in test [2], in [3], in [4], in [5] and in test [6] was inactive. Moreover, the result in [7] and in [8] was inactive.
As for `CC(C)CCO`, the result in test [1], in test [2], in test [3], in test [4], in test [5] and in test [6] was inactive. Besides, the call in test [7] and in [8] was inactive.
`CC(C)CCCCCCOC(=O)c1ccc(C(=O)OCCCCCCC(C)C)c(C(=O)OCCCCCCC(C)C)c1`: the call in test [1], in test [2], in [3], in [4], in test [5] and in [6] was inactive. Besides, the outcome in test [7] and in test [8] was inactive.
With `CC(C)=CCCC(C)CCO` (configuration not stated), the result in test [1], in test [2], in test [3], in test [4], in test [5] and in test [6] was inactive. The result in [7] and in test [8] was inactive.
For the compound `Cc1[nH]cnc1C[C@H]1CCc2c(C)c3ccccc3n2C1=O`, the AC50 was 29.7 µM (active) in [1], 42.1 µM (active) in test [4] and 29.7 µM (active) in test [7]. The outcome in test [2], in test [3], in [5], in [6], in test [9] and in [8] was inactive.
Consider `CC(C)CC(C)(O)C#CC(C)(O)CC(C)C` (configuration not stated), for which the outcome in [1], in test [2], in test [3], in test [4], in test [5] and in [6] was inactive. Also, the result in test [7] and in test [8] was inactive.
With `O=C(O)CCN(C1(C(=O)NO)CCCC1)S(=O)(=O)c1ccc(Oc2ccc(F)cc2)cc1`, the result in test [1], in test [2], in test [3], in [4], in test [5] and in [6] was inactive. The compound was classed as inactive in test [7] and in test [8].
As to `O=C(O)c1cc(N=Nc2ccc(S(=O)(=O)Nc3ccccn3)cc2)ccc1O`, the compound was classed as inactive in test [1], in test [2], in test [3], in test [4], in [5] and in [6]. The compound was classed as inactive in [7] and in test [8].
For the compound `Cn1c(=O)cc(Oc2ccc(F)cc2F)c2cnc(NCC(C)(C)O)nc21`, the compound was classed as inactive in test [1], in test [2], in [3], in test [4], in test [5] and in test [6]. Moreover, the compound was classed as inactive in [7] and in test [8].
As to `Cc1ccc(O)cc1`, the call in test [1], in test [2], in test [3], in [4], in [5] and in [6] was inactive. For the same compound, the outcome in [7] and in [8] was inactive.
As for `O=C(OC[C@H]1O[C@@H](OC(=O)c2cc(O)c(O)c(OC(=O)c3cc(O)c(O)c(O)c3)c2)[C@H](OC(=O)c2cc(O)c(O)c(OC(=O)c3cc(O)c(O)c(O)c3)c2)[C@@H](OC(=O)c2cc(O)c(O)c(OC(=O)c3cc(O)c(O)c(O)c3)c2)[C@@H]1OC(=O)c1cc(O)c(O)c(OC(=O)c2cc(O)c(O)c(O)c2)c1)c1cc(O)c(O)c(OC(=O)c2cc(O)c(O)c(O)c2)c1`, the outcome in test [1], in test [2], in test [3], in [4], in test [5] and in test [6] was inactive. Moreover, the compound was called inactive in test [7], in [9] and in test [8].
In the case of `COc1ccc2sc(C(=O)Nc3nnn[nH]3)c(OC(C)C)c2c1`, the compound was called inactive in [1], in [2], in [5] and in test [8]. Also, the AC50 is 26.9 µM (active) in test [3], 158 µM (active) in test [4], 27 µM (active) in [6] and 41.8 µM (active) in test [7].
Take `Clc1nc(Cl)c(Cl)c(Cl)c1Cl`: the compound was classed as inactive in test [1], in test [2], in [3], in test [4], in test [5] and in test [6]. The compound was classed as inactive in test [7] and in test [8].
For the compound `C1=CCCC=CCCC=CCC1`, the compound was called inactive in test [1], in test [2], in [5], in test [7] and in test [8]. Moreover, the concentration at half-maximal activity (AC50) was 135 µM (active) in [3], 100 µM (active) in [4] and 161 µM (active) in test [6].
`CCCCC(CC)COC(=O)CCCCCCCCC(=O)OCC(CC)CCCC` (configuration not stated): the concentration at half-maximal activity (AC50) in test [1] was 25.2 µM (active). In addition, the result in [2], in test [3], in test [4], in test [5], in [6] and in test [7] was inactive. Also, the call in test [8] was inactive.
On to `CCCCCCc1ccc(O)cc1O`, for which the compound was called inactive in [1], in test [2], in test [5], in test [6], in test [7] and in test [8]. Moreover, the AC50 in test [3] was 33.4 µM (active); in test [4], 44.4 µM (active).
For `CC/C(=C\C(=N/O)C(N)=O)C(C)[N+](=O)[O-]` (configuration not stated), the outcome in test [1], in [2], in [3], in test [4], in test [5] and in test [6] was inactive. The compound was classed as inactive in test [7] and in [8].
Turning to `Oc1ccc2c(c1)-c1ccccc1C2`, the concentration at half-maximal activity (AC50) in [1] is 44.4 µM (active); in test [2] it was 74 µM (active); in [3], 4.28 µM (active); in [4], 1.79 µM (active); in [5], 2.53 µM (active); in [7], 84.4 µM (active). Also, the outcome in test [6] and in test [8] was inactive.
As for `CC(C)=CCC/C(C)=C\CO`, the result in [1], in test [2], in test [3], in test [4], in [5] and in test [6] was inactive. The compound was classed as inactive in test [7] and in test [8].
`CCc1cc(SCc2sc(-c3ccc(C(F)(F)F)cc3)nc2CN2CCN(c3ccc(OC)cc3)CC2)ccc1OCC(=O)O`: the call in test [1], in test [2], in test [3] and in test [6] was inactive. For the same compound, the half-maximal activity concentration (AC50) is 3.68 µM (active) in test [4], 17.4 µM (active) in test [5], 18.2 µM (active) in test [7] and 1.9 µM (active) in test [8].
Consider `CC[C@H](C)C(=O)O[C@H]1C[C@@H](C)C=C2C=C[C@H](C)[C@H](CC[C@@H]3C[C@@H](O)CC(=O)O3)[C@H]21`, for which the outcome in [1], in test [2], in test [3], in test [5], in test [6] and in test [7] was inactive. In addition, the result in [8] was inactive. Moreover, in [4], the AC50 was 52.4 µM (active).
For the compound `NC(=O)NO`, the outcome in test [1], in test [2], in test [3], in test [4], in [6] and in [7] was inactive. The compound was called inactive in test [8]. The half-maximal activity concentration (AC50) in test [5] was 100 µM (active).
Regarding `C[C@](N)(Cc1ccc(O)c(O)c1)C(=O)O`, the result in test [1], in test [2], in test [3], in [4], in test [5] and in [6] was inactive. In addition, the outcome in test [7] and in test [8] was inactive.
Regarding `CCOCCOCCOCCO`, the compound was called inactive in test [1], in test [2], in test [3], in [4], in [5] and in [6]. Besides, the outcome in test [7] and in test [8] was inactive.
Consider `COC(=O)c1ccccc1O`, for which the result in test [1], in test [2], in [3], in test [5], in [6] and in [7] was inactive. For the same compound, the compound was classed as inactive in [8]. Besides, the concentration at half-maximal activity (AC50) in [4] was 26.1 µM (active).

The term AC50 denotes the midpoint of the concentration-response curve, whichever way the signal moves.
